# High-throughput results (PubChem BioAssay)
# Shown are actives, neighbours in structure and some others; about 27% of the full set was active somewhere.
# CYP2C9 act: human CYP2C9 activators, primary screen, biochemical, luminescence; Cytochrome P450 2C9 (Homo sapiens), P11712; recombinant CYP2C9, luciferin-H conversion; stronger effect = higher value; factor 1 = untreated enzyme, 0 = blocked; activation factor at 5 µM; 96,000 tested, 1.4% active;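 active = activation factor of 2 or more for CYP2C9 at a 5 µM dose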;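 note: 0 = sulfaphenazole-blocked wells and 1 = vehicle-only wells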
# sEH activator: soluble epoxide hydrolase activators, primary screen, biochemical, human sEH. purified human sEH enzymatic activity, activator screen. 91,000 tested, 0.04% active. activation, % at 2 µM. Bifunctional epoxide hydrolase 2 (Homo sapiens), P34913; in the data active = activation above about 37%
# Target sequence (P34913 whole entry, looked up): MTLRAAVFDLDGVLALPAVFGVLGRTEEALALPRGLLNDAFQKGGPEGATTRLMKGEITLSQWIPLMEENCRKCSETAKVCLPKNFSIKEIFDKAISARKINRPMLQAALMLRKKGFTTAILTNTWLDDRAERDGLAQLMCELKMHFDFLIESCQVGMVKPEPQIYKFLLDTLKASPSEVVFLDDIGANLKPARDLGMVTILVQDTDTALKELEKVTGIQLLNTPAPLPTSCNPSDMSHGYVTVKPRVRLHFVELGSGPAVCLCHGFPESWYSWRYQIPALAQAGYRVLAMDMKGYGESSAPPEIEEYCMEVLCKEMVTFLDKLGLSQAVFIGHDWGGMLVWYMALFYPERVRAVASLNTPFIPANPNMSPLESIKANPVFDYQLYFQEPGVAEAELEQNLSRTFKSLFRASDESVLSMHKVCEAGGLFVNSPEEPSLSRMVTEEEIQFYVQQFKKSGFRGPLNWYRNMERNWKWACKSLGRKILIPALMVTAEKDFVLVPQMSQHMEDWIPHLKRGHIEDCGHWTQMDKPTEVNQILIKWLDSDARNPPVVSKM
# sEH inh: soluble epoxide hydrolase inhibitors, primary screen, biochemical, human sEH; Bifunctional epoxide hydrolase 2 (Homo sapiens), P34913; recombinant human sEH enzymatic activity assay; inhibition, % at 2 µM; 91,000 tested, 0.34% active; in the data active = inhibition above about 80%
# CYP2C9 inhib: blockers of cytochrome P450 2C9 activity – biochemical, luminescence, ADME assay, primary screen; CYP2C9 Supersomes, luciferin-H conversion; 96,000 tested, 20% active; P11712; inhibition, % at 5 µM;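 active = blocking of liver enzyme CYP2C9 beyond about 50% at 5 µM, limit read from the data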
# CYP2C19 act: human CYP2C19 activators, primary screen, biochemical, luminescence; Cytochrome P450 2C19 (Homo sapiens), P33261; recombinant CYP2C19, luciferin-H EGE luminescence; stronger effect = higher value; 0 = fully inhibited enzyme, 1 = untreated enzyme; activation factor at 5 µM; 96,000 tested, under 10 active; AID 1025, 2008;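 active = activation factor of at least 2 at 5 µM in the primary screen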;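 note: 0 = wells with 2.5 mM tranylcypromine and 1 = vehicle-only wells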
# CYP2C19 inhib: blockers of cytochrome P450 2C19 activity – biochemical, luminescence, ADME assay, primary screen; P33261; CYP2C19 Supersomes, luciferin-H EGE luminescence, 30 min; inhibition, % at 5 µM; 96,000 tested, 21% active; AID 778, 2007;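 active = CYP2C19 inhibition above a set limit at 5 µM in the primary screen, cut at about 50% in these data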;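 note: plate controls were negative control wells for no effect and 2.5 mM tranylcypromine positive control for full effect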
# Numbers without * were called inactive; · = not tested or not shown.
SMILES,CYP2C9 act,sEH activator,sEH inh,CYP2C9 inhib,CYP2C19 act,CYP2C19 inhib
CC(C)(Oc1ccc(Cl)cc1)C(=O)Nc1ncccn1,1,·,·,-5,0.6,41
Cn1c(=O)[nH]c(=O)c2c1nc(Sc1nc3ccccc3s1)n2Cc1ccccc1,0.8,8,-7,22,0.8,19
Cc1cc(C)cc(Oc2ccc(N)cc2)c1,1.8,-14,14,-77,0.2,82*
CC/C(=C\C(=O)c1ccncc1)Nc1ccc(O)cc1,0.6,6,-6,41,0.1,87*
Cc1ccc(-c2nnc(SCC(=O)Nc3sc(C)c(C)c3C#N)n2C)cc1,·,-12,15,·,·,·
C/C(CC(=O)Nc1ccc(OCc2ccccc2)cc1)=N\NC(=O)C(=O)Nc1ccccc1C,0.8,0,2,20,1.1,-11
O=c1[nH]c2ccccc2n1CCCOc1ccccc1,1,0,0,5,0.2,82*
CC(C)C(=O)Nc1cccc2nsnc12,0.9,11,-11,7,0.9,9
CCOC(=O)c1sc(Nc2cccc(C)c2C)nc1C,0.3,0,2,70*,0.9,11
O=C(CCc1ccc(S(=O)(=O)N2CCOCC2)cc1)Nc1nccs1,0.8,7,-6,21,0.6,37
COc1ccc(CCNC(=O)c2cnn3cccnc23)cc1OC,1.1,9,-4,-7,0.7,27
N#Cc1ccc(C(c2nnnn2Cc2ccccc2)N2CCCC2)cc1 (centres undefined),1.1,-4,8,-5,0.6,39
COc1ccc(CCNc2nnc(Sc3nnnn3-c3ccccc3)s2)cc1OC,0.9,-14,13,8,0.3,73*
Cn1c(=O)c2c(nc(CN3CCN(CCO)CC3)n2Cc2cccc3ccccc23)n(C)c1=O,0.7,7,-6,35,0.6,41
Cc1ccccc1P(=O)(CO)c1ccccc1C,1,10,-12,-5,0.7,34
C=C(C)COc1ccc(-c2[nH]ncc2-c2ccc(OC)c(OC)c2)c(O)c1,0.7,-7,8,33,0.9,10
CN(C(=O)c1ccc(C(=O)N(C)C2CCCCC2)cc1)C1CCCCC1,·,2,0,·,·,·
O=C(CSc1nnc2ccccn12)NCc1cccs1,0.9,·,·,7,0.8,16
O=c1[nH]c2ccccc2n1CCCSc1cnc2ccccc2n1,0.2,21,-24,85*,0.4,63*
CC(C)Cc1nc(N2CCOCC2)c(C#N)c2c1COC(C)(C)C2,0.3,-2,4,68*,0.1,85*
O=C(Nc1ccc(F)cc1)N1CCn2c(nc3ccccc32)C1,0.9,·,·,9,0.6,35
CCOc1ccccc1NC1c2ccccc2C(=O)N1c1cccnc1 (centres undefined),0.9,20,-19,5,0.5,52*
Cc1c(C)c2c(C)[nH]nc2oc1=O,1.3,-2,2,-30,1.1,-11
Cc1ccc(S(=O)(=O)N2Cc3ccccc3CC2C(=O)Nc2ccc3c(c2)OCO3)cc1 (centres undefined),0,-1,3,97*,0,98*
Cn1c(SCC(=O)N2CCN(S(=O)(=O)c3ccccc3)CC2)nc2ccccc21,1.5,·,·,-48,0.7,30
SMILES,CYP2C9 act,sEH activator,sEH inh,CYP2C9 inhib,CYP2C19 act,CYP2C19 inhib
CC12CN3CC(C)(CN(C1)C3c1ccc(Br)cc1)C2=O (centres undefined),1,-1,2,4,0.7,32
Cc1ccc(C(C)NC(=O)/C(C#N)=C\c2c(C)[nH]c3ccccc23)cc1 (centres undefined),2.1*,19,-18,-108,0.6,45
NC(=O)CNC(=O)[C@@H]1CC2(CC(c3ccccc3)=NO2)CN1C(=O)c1ccc(Br)cc1 (some centres undefined),0.9,0,1,10,1,2
CN(Cc1cnn(C)c1)C(=O)C1CCCCC1C(=O)O (centres undefined),·,-1,4,·,·,·
CCn1c(SCc2nc3ccccc3c(=O)[nH]2)nnc1-c1cccnc1,1.1,-1,0,-6,0.1,90*
COc1ccc(C(=O)N2CCN(c3cccc(Cl)c3)CC2)cc1,·,6,-6,·,·,·
CCCCn1c(CCn2nc(C)c(Br)c2C)n[nH]c1=S,0.5,8,-6,49,0.1,90*
